Results on 28 sequences are retold here after the supplement of paper PMC12645437, “Orthogonal IMiD-Degron Pairs Induce Selective Protein Degradation in Cells” (ACS Chemical Biology, 2025).

This assay has as its target T1, CRBN, Q96SW2.
T1 chain: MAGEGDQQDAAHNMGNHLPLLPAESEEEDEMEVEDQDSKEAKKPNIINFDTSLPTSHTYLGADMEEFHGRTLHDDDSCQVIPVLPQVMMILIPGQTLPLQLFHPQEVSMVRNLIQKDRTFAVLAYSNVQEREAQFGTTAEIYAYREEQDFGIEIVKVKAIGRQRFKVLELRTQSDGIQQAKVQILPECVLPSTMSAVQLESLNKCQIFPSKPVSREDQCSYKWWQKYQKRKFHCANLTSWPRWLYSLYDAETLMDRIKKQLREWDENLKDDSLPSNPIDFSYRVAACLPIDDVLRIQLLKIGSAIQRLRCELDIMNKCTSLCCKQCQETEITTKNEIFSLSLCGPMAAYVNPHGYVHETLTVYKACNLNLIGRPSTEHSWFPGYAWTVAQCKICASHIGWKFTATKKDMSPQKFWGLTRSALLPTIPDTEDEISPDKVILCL
Kind of assay: log2 fold change of degron read counts, EGFP-low vs EGFP+ sorted cells (limma voom), compound-induced degradation; higher = more compound-induced degradation of the degron-EGFP fusion; degrons are variants of IKZF1/3 zinc finger 2; compound dose not given here. Particulars: Jurkat, 18 h.

Setting [1] is: compound: compound 19 (5-tert-butyl-thalidomide).
Setting [2] is: compound: compound 22 (5-morpholino-thalidomide).
Where [3] appears, read: compound: compound 33 (diphenyl IMiD analogue).

The full ranking holds about 8,300 sequences; the median of “log2 fold change of degron read counts, EGFP-low vs EGFP+ sorted cells (limma voom), compound-induced degradation” is about -1.1, and the highest 2% start at about 3.2. The list comes from a sample in which the highest values are over-represented; it also holds similar and randomly drawn sequences.
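Further: pooled lentiviral library of zinc finger degron-EGFP fusions in mCherry-positive Jurkat cells, FACS-sorted after compound exposure, with degron abundance counted by next-generation sequencing.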

In the case of FQCPICGHNFTQKGNLLRHIKL [46F_47Q_49P_50I_52G_53H_54N_55F_67L_, Q9UKT9], the “log2 fold change of degron read counts” value under setting [1] is -2.9, the “log2 fold change of degron read counts” value under setting [2] is -1.92, the “log2 fold change of degron read counts” value under setting [3] is -1.21 and the “log2 fold change of degron read counts” value (compound: thalidomide) was 0.375.

On to LMCPICGFTCTQKGNLLRHIKL [46L_47M_49P_50I_52G_53F_54T_55C_67L_, Q9UKT9], for which the “log2 fold change of degron read counts” value under setting [1] was -0.0285, the “log2 fold change of degron read counts” value under setting [2] was found to be 1.97, the “log2 fold change of degron read counts” value under setting [3] is 2.76 and the “log2 fold change of degron read counts” value (compound: thalidomide) was found to be 2.79.

Regarding LFCPICGFTCTQKGNLLRHIKL [46L_47F_49P_50I_52G_53F_54T_55C_67L_, Q9UKT9], the “log2 fold change of degron read counts” value runs as follows: under setting [1], 3.39; under setting [2], 3.54; under setting [3], 2.49; (compound: thalidomide) 2.69.

Turning to LRCPICGFTCTQKGNLLRHIKL [46L_47R_49P_50I_52G_53F_54T_55C_67L_, Q9UKT9], the “log2 fold change of degron read counts” value amounted to 0.326 under setting [1], 0.593 under setting [2], 1.93 under setting [3] and 2.23 (compound: thalidomide).

Take LVCPICGFTCTQKGNLLRHIKL [46L_47V_49P_50I_52G_53F_54T_55C_67L_, Q9UKT9]: the “log2 fold change of degron read counts” value came out at 1.27 under setting [1], 2.61 under setting [2], 2.22 under setting [3] and 3.21 (compound: thalidomide).

LQCPICGFTCTQKGNLLRHIKL [46L_47Q_49P_50I_52G_53F_54T_55C_67L_, Q9UKT9]: the “log2 fold change of degron read counts” value is, setting by setting: under setting [1], 1.75; under setting [2], 2.59; under setting [3], 2.54; (compound: thalidomide) 3.66.

Turning to LACPICGFTCTQKGNLLRHIKL [46L_47A_49P_50I_52G_53F_54T_55C_67L_, Q9UKT9], the “log2 fold change of degron read counts” value worked out at 3.68 under setting [1], 3.23 under setting [2], 2.51 under setting [3] and 2.61 (compound: thalidomide).

Consider LKCPICGFTCTQKGNLLRHIKL [46L_47K_49P_50I_52G_53F_54T_55C_67L_, Q9UKT9], for which the “log2 fold change of degron read counts” value reads like this: under setting [1], -0.865; under setting [2], -1.65; under setting [3], -1.59; (compound: thalidomide) 0.662.

With LICPICGFTCTQKGNLLRHIKL [46L_47I_49P_50I_52G_53F_54T_55C_67L_, Q9UKT9], the “log2 fold change of degron read counts” value is, setting by setting: under setting [1], 0.369; under setting [2], 2.36; under setting [3], 2.13; (compound: thalidomide) 2.81.

For LTCPICGFTCTQKGNLLRHIKL [46L_47T_49P_50I_52G_53F_54T_55C_67L_, Q9UKT9], the “log2 fold change of degron read counts” value was found to be 1.57 under setting [1], 3.31 under setting [2], 2.65 under setting [3] and 3.44 (compound: thalidomide).

As for LHCPICGFTCTQKGNLLRHIKL [46L_47H_49P_50I_52G_53F_54T_55C_67L_, Q9UKT9], the “log2 fold change of degron read counts” value by setting is: under setting [1], 2.75; under setting [2], 2.97; under setting [3], 2.8; (compound: thalidomide) 2.34.

On to LLCPICGFTCTQKGNLLRHIKL [46L_47L_49P_50I_52G_53F_54T_55C_67L_, Q9UKT9], for which the “log2 fold change of degron read counts” value stood at 0.147 under setting [1], 0.286 under setting [2], 1.38 under setting [3] and 2.64 (compound: thalidomide).

As for LSCPICGFTCTQKGNLLRHIKL [46L_47S_49P_50I_52G_53F_54T_55C_67L_, Q9UKT9], the “log2 fold change of degron read counts” value runs as follows: under setting [1], 3.13; under setting [2], 2.83; under setting [3], 2.48; (compound: thalidomide) 2.59.

FICNQCGHNFTQKGNLLRHIKL [46F_47I_49N_50Q_52G_53H_54N_55F_67L_, Q9UKT9]: the “log2 fold change of degron read counts” value under setting [1] is -2.7, the “log2 fold change of degron read counts” value under setting [2] was -3.24, the “log2 fold change of degron read counts” value under setting [3] is -2.97 and the “log2 fold change of degron read counts” value (compound: thalidomide) was -2.3.

For the sequence FICNQCGHQFTQKGNLLRHIKL [46F_47I_49N_50Q_52G_53H_54Q_55F_67L_, Q9UKT9], the “log2 fold change of degron read counts” value was -3.84 under setting [1], -3.33 under setting [2], -2.9 under setting [3] and -3.11 (compound: thalidomide).

Turning to FNCEICGAFFTQKGNLLRHIKL [46F_47N_49E_50I_52G_53A_54F_55F_67L_, Q9UKT9], the “log2 fold change of degron read counts” value reads like this: under setting [1], 0.798; under setting [2], -1.38; under setting [3], -0.734; (compound: thalidomide) -1.26.

On to FACNICGAGFTQKGNLLRHIKL [46F_47A_49N_50I_52G_53A_54G_55F_67L_, Q9UKT9], for which the “log2 fold change of degron read counts” value is 1.91 under setting [1], 0.962 under setting [2], -0.444 under setting [3] and -0.984 (compound: thalidomide).

On to FWCEICGRHFTQKGNLLRHIKL [46F_47W_49E_50I_52G_53R_54H_55F_67L_, Q9UKT9], for which the “log2 fold change of degron read counts” value under setting [1] came out at 0.466, the “log2 fold change of degron read counts” value under setting [2] was 0.665, the “log2 fold change of degron read counts” value under setting [3] turned out to be 0.0348 and the “log2 fold change of degron read counts” value (compound: thalidomide) is -0.898.

For the sequence FNCPICGRMFTQKGNLLRHIKL [46F_47N_49P_50I_52G_53R_54M_55F_67L_, Q9UKT9], the “log2 fold change of degron read counts” value is, setting by setting: under setting [1], -0.587; under setting [2], -0.626; under setting [3], -0.159; (compound: thalidomide) -0.181.

As for FGCNQCGHNFTQKGNLLRHIKL [46F_47G_49N_50Q_52G_53H_54N_55F_67L_, Q9UKT9], the “log2 fold change of degron read counts” value by setting is: under setting [1], -2.02; under setting [2], -2.05; under setting [3], -2.04; (compound: thalidomide) -1.85.

Turning to LLCPICGFHCTQKGNLLRHIKL [46L_47L_49P_50I_52G_53F_54H_55C_67L_, Q9UKT9], the “log2 fold change of degron read counts” value under setting [1] was -0.42, the “log2 fold change of degron read counts” value under setting [2] was found to be 0.0892, the “log2 fold change of degron read counts” value under setting [3] amounted to 1.25 and the “log2 fold change of degron read counts” value (compound: thalidomide) was found to be 1.51.

Take FICPICGHFFTQKGNLLRHIKL [46F_47I_49P_50I_52G_53H_54F_55F_67L_, Q9UKT9]: the “log2 fold change of degron read counts” value by setting is: under setting [1], -1.6; under setting [2], -2.08; under setting [3], -1.13; (compound: thalidomide) -1.31.

Turning to LECPICGFTCTQKGNLLRHIKL [46L_47E_49P_50I_52G_53F_54T_55C_67L_, Q9UKT9], the “log2 fold change of degron read counts” value was 1.1 under setting [1], 0.00767 under setting [2], 2.64 under setting [3] and 3.38 (compound: thalidomide).

Turning to LECEICGFTCTQKGNLLRHIKL [46L_47E_49E_50I_52G_53F_54T_55C_67L_, Q9UKT9], the “log2 fold change of degron read counts” value was 0.26 under setting [1], -0.872 under setting [2], 1.66 under setting [3] and 2.87 (compound: thalidomide).

As for LGCPICGFTCTQKGNLLRHIKL [46L_47G_49P_50I_52G_53F_54T_55C_67L_, Q9UKT9], the “log2 fold change of degron read counts” value is 3.65 under setting [1], 2.87 under setting [2], 1.97 under setting [3] and 1.36 (compound: thalidomide).

In the case of LYCPICGFTCTQKGNLLRHIKL [46L_47Y_49P_50I_52G_53F_54T_55C_67L_, Q9UKT9], the “log2 fold change of degron read counts” value is, setting by setting: under setting [1], 3.6; under setting [2], 3.63; under setting [3], 2.97; (compound: thalidomide) 2.63.

Turning to LWCPICGFTCTQKGNLLRHIKL [46L_47W_49P_50I_52G_53F_54T_55C_67L_, Q9UKT9], the “log2 fold change of degron read counts” value amounted to 3.24 under setting [1], 3.71 under setting [2], 3.05 under setting [3] and 2.09 (compound: thalidomide).

For LQCNQCGFICTQKGNLLRHIKL [46L_47Q_49N_50Q_52G_53F_54I_55C_67L_, Q9UKT9], the “log2 fold change of degron read counts” value under setting [1] is -2.79, the “log2 fold change of degron read counts” value under setting [2] was -2.4, the “log2 fold change of degron read counts” value under setting [3] was -2.23 and the “log2 fold change of degron read counts” value (compound: thalidomide) is -0.473.
